Experimental data from PubChem BioAssay AID652017 (The Scripps Research Institute Molecular Screening Center, 2013).
The whole screen tested about 370,000 compounds, of which about 3,800 (1%) were called active. Rule as the data show it: active = activation above about 7.8%; inactive = the rest. Shown is part of a subset that was picked to be rich in actives.

Experiment: SMARCA2 (BRM) function activators, primary screen, cell-based, luminescence, high throughput (AID 652017);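 also: 0% = vehicle wells and 100% = reference activator wells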
Details: MG213 cells, MMTV-luciferase reporter, dexamethasone, overnight; at 9.1 µM; hits give high values

Row | Compound | activation
1 | CCOC(=O)c1cnc2sccn2c1=O | -1.74% (inactive)
2 | CC(C)(C)N1CC(c2nc3ccccc3n2Cc2ccc(F)cc2)CC1=O (centres undefined) | 4.59% (inactive)
3 | COc1ccc(C2C(C(C)=O)=C(O)C(=O)N2c2nccs2)cc1 (centres undefined) | 1.1% (inactive)
4 | C[C@@H]1ON(C)[C@H]2C[C@H]3c4[nH]c5cccc(-c6ccc7c(c6)OCO7)c5c4CCN3C[C@@H]12 | -5.68% (inactive)
5 | CN(CCO)c1cccc2c1S(=O)(=O)N(Cc1cn(Cc3ccc(C(F)(F)F)cc3)nn1)Cc1ccccc1O2 | 3.38% (inactive)
6 | CCc1ccc[n+](-c2nc([O-])sc2C=O)c1 | 8% (active)
7 | CC(C)(C)OC(=O)NCc1cc(F)ccc1/C=C/S(=O)(=O)NCCc1ccccc1 | -3.29% (inactive)
8 | Cc1ccsc1-c1nc(CSCC(=O)NCCN2CCCC2)c(C)o1 | 8.31% (active)
9 | Cc1ccc(C)c(NC2=NCC(=O)N2c2ccc3c(c2)OCCO3)c1 | 2.74% (inactive)
10 | Cn1nc(C(F)(F)F)c2cc(NC(=O)OCC(C)(C)C)sc21 | 7.24% (inactive)
11 | COc1ccc(Cl)cc1C(=O)NNC(=O)c1nc2nc(C)cc(C)n2n1 | -0.45% (inactive)
12 | CCCC(=O)N1c2ccc(-c3csc(N)n3)cc2CC1C (centres undefined) | 13.2% (active)
13 | Cc1nc2ccccc2n1CC(=O)N/N=C/c1cccs1 | 0.43% (inactive)
14 | COC(C(=O)Nc1ccc(S(=O)(=O)Nc2ccc(C)c(C)c2)cc1)c1ccccc1 (centres undefined) | -2.54% (inactive)
15 | Cc1nc2ccc(NC(=O)N3CCC(c4ccccc4)C3)cc2nc1C (centres undefined) | -3.22% (inactive)
16 | CCCCc1ccc(NC(=S)N2CCCC(CO)C2)cc1 (centres undefined) | 15% (active)
17 | COCC1CCN(C(=O)C2CCC(=O)N(CC3CCCCC3)C2)CC1 (centres undefined) | -3.22% (inactive)
18 | O=S1(=O)c2ccc(N3CCN(Cc4ccccc4F)CC3)cc2Oc2ccccc2CN1Cc1cn(Cc2ccc(Cl)cc2)nn1 | 4.05% (inactive)
19 | Cc1cc(NS(=O)(=O)c2ccc(NC(=O)CSc3nnc(SCc4ccc(F)cc4)s3)cc2)nc(C)n1 | -5.48% (inactive)
20 | CC(OC(=O)CNC(=O)c1ccco1)C(=O)Nc1ccc(Cl)cn1 (centres undefined) | -2.28% (inactive)
21 | CCC1CCC/C1=N\NC(=O)c1ccc(Cl)cc1 (centres undefined) | 10.3% (active)
22 | Cc1ccc(F)c(NC(=O)CCOc2ccccc2C)c1 | -0.21% (inactive)
23 | CCOc1ccc(-n2c(SCC(=O)Nc3cc(C)c(NC(=O)c4ccccc4)cc3OC)nnc2-c2cccs2)cc1 | -4.31% (inactive)
24 | CC(C)Cc1nnc(NC(=O)CCC(=O)Nc2ccc3cn[nH]c3c2)s1 | -4% (inactive)
